The text below walks through data of PMC11995724, “Antibiotic target discovery by integrated phenotypic and activity-based profiling of electrophilic fragments” (Cell chemical biology, 2025).

The structures appear in SMILES notation. The campaign covered roughly 3,200 compounds. About 75 (2%) showed an effect of 50% or more. This excerpt belongs to a sample that is enriched for strong results.

In this assay the test system is T1, S. aureus MSSA476.
T1 construct: MSSA476
On the set-up: species or system S. aureus MSSA476 (TSB) or V. cholerae SAD30 (LB); 384-well bacterial growth screen at 25 uM, OD600 relative to DMSO control. The following applies: relative growth, OD600, TSB; 25 µM; inhibitor.
`C=CC(=O)N(CC)Cc1cn(C)nn1` [2-O09, N-ethyl-N-[(1-methyl-1H-1,2,3-triazol-4-yl)methyl]prop-2-enamide]: the “% of control remaining” value worked out at 106.527%. Consider `C=CC(=O)N1CCOCC2(COCCN2C)C1` (stereo not shown) [3-J14, 1-{1-methyl-4,8-dioxa-1,11-diazaspiro[5.6]dodecan-11-yl}prop-2-en-1-one], for which the “% of control remaining” value came to 109.012%. For the molecule `O=C(CCl)NC(=O)c1ccc(OC(F)F)cc1` [5-J22, N-(2-chloroacetyl)-4-(difluoromethoxy)benzamide], the “% of control remaining” value is recorded as 106.011%. For the molecule `CC(C)n1ccnc1C(=O)CCl` [10-H10, 2-chloro-1-[1-(propan-2-yl)-1H-imidazol-2-yl]ethan-1-one], the “% of control remaining” value was found to be 2.1875%. Take `CN(C(=O)CCl)C(c1ccc(Cl)cc1)C(F)(F)F` (stereo not drawn) [7-J16, 2-chloro-N-[1-(4-chlorophenyl)-2,2,2-trifluoroethyl]-N-methylacetamide]: the “% of control remaining” value came out at 101.413%. As to `CC(C)OC(=O)c1ccc(NC(=O)C(C)Cl)cc1` (stereo not drawn) [4-K08, propan-2-yl 4-(2-chloropropanamido)benzoate], the “% of control remaining” value is 110.148%. Take `CC(O)=C(C#N)C(=O)Nc1ccc(C(F)(F)F)cc1` [9-A05, 2-cyano-3-hydroxy-N-[4-(trifluoromethyl)phenyl]but-2-enamide]: the “% of control remaining” value turned out to be 71.6105%. The figure for `COc1ccc(-c2csc(NC(=O)CCl)n2)c(O)c1` [4-A11, 2-chloro-N-[4-(2-hydroxy-4-methoxyphenyl)-1,3-thiazol-2-yl]acetamide] is 1.1434%; for `CCCCNC(=O)C(C#N)=Cc1c(Cl)cccc1Cl` [9-J11, N-butyl-2-cyano-3-(2,6-dichlorophenyl)prop-2-enamide] it is 79.4007%.

As for `N#CC(=Cc1cccc(O)c1)C(=O)NCCc1ccccc1` [8-N03, 2-cyano-3-(3-hydroxyphenyl)-N-(2-phenylethyl)prop-2-enamide], the “% of control remaining” value is 116.183%.

Take `C=CC(=O)Nc1ccc(C(=O)NC2CCN(S(C)(=O)=O)CC2)cc1` [2-M21, N-(1-methanesulfonylpiperidin-4-yl)-4-(prop-2-enamido)benzamide]: the “% of control remaining” value worked out at 120.801%.

Regarding `C=CC(=O)N(CC)CC(=O)N1CCCC1c1cn(C)nc1C` (stereo not shown) [2-N12, N-{2-[2-(1,3-dimethyl-1H-pyrazol-4-yl)pyrrolidin-1-yl]-2-oxoethyl}-N-ethylprop-2-enamide], the “% of control remaining” value amounted to 110.009%. Consider `O=C(CCl)c1ccccn1` [10-J03, 2-chloro-1-(pyridin-2-yl)ethan-1-one], for which the “% of control remaining” value was determined as 51.875%. Turning to `CC1CCN(C(=O)CCl)c2cc(Cl)ccc2S1` (stereo not shown) [4-G16, 2-chloro-1-(7-chloro-2-methyl-2,3,4,5-tetrahydro-1,5-benzothiazepin-5-yl)ethan-1-one], the “% of control remaining” value worked out at 93.3778%.

Take `Cc1cc(C(=O)CCl)c(C)n1C(C)c1ccccc1` (stereo not shown) [10-P17, 2-chloro-1-[2,5-dimethyl-1-(1-phenylethyl)-1H-pyrrol-3-yl]ethan-1-one]: the “% of control remaining” value amounted to 101.563%. For the molecule `N#CC(=Cc1cccs1)C(=O)Nc1ccc(C(=O)O)cc1` [8-A04, 4-[2-cyano-3-(thiophen-2-yl)prop-2-enamido]benzoic acid], the “% of control remaining” value stood at 109.212%. For `Cc1cc(C(=O)CCl)c(C)n1-c1ccc2c(c1)OCO2` [10-K14, 1-[1-(1,3-dioxaindan-5-yl)-2,5-dimethyl-1H-pyrrol-3-yl]-2-chloroethan-1-one], the “% of control remaining” value came to 139.375%. With `C=CC(=O)N1CCCCC1c1noc(C2CC2)n1` (stereo not shown) [3-K12, 1-[2-(5-cyclopropyl-1,2,4-oxadiazol-3-yl)piperidin-1-yl]prop-2-en-1-one], the “% of control remaining” value was determined as 93.3391%.

`Cc1cc(C(=O)CCl)c(C)n1Cc1ccccc1Cl` [10-P16, 2-chloro-1-{1-[(2-chlorophenyl)methyl]-2,5-dimethyl-1H-pyrrol-3-yl}ethan-1-one]: the “% of control remaining” value is 127.813%. `O=C(CCl)NCc1cc([N+](=O)[O-])ccc1O` [4-A05, 2-chloro-N-[(2-hydroxy-5-nitrophenyl)methyl]acetamide]: the “% of control remaining” value came out at 92.6155%.

For `O=C(CCl)N(Cc1ccccc1)c1ccccc1` [4-G13, N-benzyl-2-chloro-N-phenylacetamide], the “% of control remaining” value is recorded as 77.7513%.

On to `CC(Cl)C(=O)Nc1sc2c(c1C#N)CCCCC2` (stereo not shown) [5-B20, 2-chloro-N-{3-cyano-4H,5H,6H,7H,8H-cyclohepta[b]thiophen-2-yl}propanamide], for which the “% of control remaining” value is given as 104.918%.

For `Cc1cc(-n2c(C)cc(C(=O)CCl)c2C)no1` [10-C18, 2-chloro-1-[2,5-dimethyl-1-(5-methyl-1,2-oxazol-3-yl)-1H-pyrrol-3-yl]ethan-1-one], the “% of control remaining” value was 123.125%. Consider `CC(C)NC(=O)C(C#N)=Cc1cccc(Cl)c1Cl` [9-C07, 2-cyano-3-(2,3-dichlorophenyl)-N-(propan-2-yl)prop-2-enamide], for which the “% of control remaining” value came out at 109.963%.

Regarding `Cc1cc(C(=O)CCl)c(C)n1-c1cc(Cl)cc(Cl)c1` [10-I04, 2-chloro-1-[1-(3,5-dichlorophenyl)-2,5-dimethyl-1H-pyrrol-3-yl]ethan-1-one], the “% of control remaining” value is on record as 0%. `Cc1cc(C(=O)CCl)c(C)n1-c1ccc(Cl)cc1` [10-H18, 2-chloro-1-[1-(4-chlorophenyl)-2,5-dimethyl-1H-pyrrol-3-yl]ethan-1-one]: the “% of control remaining” value is recorded as -0.625%. `CC1(C)C(=O)Nc2ccc(C(=O)CCl)cc21` [10-N21, 5-(2-chloroacetyl)-3,3-dimethyl-2,3-dihydro-1H-indol-2-one]: the “% of control remaining” value was 40.3125%. On to `O=C1CCc2cc(C(=O)CCl)c(F)cc2N1` [10-O20, 6-(2-chloroacetyl)-7-fluoro-1,2,3,4-tetrahydroquinolin-2-one], for which the “% of control remaining” value stood at 3.75%. The figure for `N#CC(=Cc1cccc(Cl)c1Cl)C(=O)NCc1ccccc1` [8-L04, N-benzyl-2-cyano-3-(2,3-dichlorophenyl)prop-2-enamide] is -0.332%; for `C=CC(=O)N(C)CC(=O)Nc1ccc(N2C[C@@H](C)O[C@@H](C)C2)cc1` [3-H08, N-[({4-[(2R,6S)-2,6-dimethylmorpholin-4-yl]phenyl}carbamoyl)methyl]-N-methylprop-2-enamide] it is 117.719%. On to `CC(=O)c1cccc(S(=O)(=O)N2CCN(C(=O)CCl)CC2)c1` [4-F05, 1-[4-(3-acetylbenzenesulfonyl)piperazin-1-yl]-2-chloroethan-1-one], for which the “% of control remaining” value came out at 105.574%. As to `CC(=O)N(C)Cc1ccc(C(=O)CCl)cc1` [10-H04, N-{[4-(2-chloroacetyl)phenyl]methyl}-N-methylacetamide], the “% of control remaining” value came to 111.875%. `CCc1cnc(N2CCN(C(=O)C(C)Cl)CC2)s1` (stereo not shown) [7-C20, 2-chloro-1-[4-(5-ethyl-1,3-thiazol-2-yl)piperazin-1-yl]propan-1-one]: the “% of control remaining” value turned out to be 99.2151%.

With `CN(C)c1ccc(C=C(C#N)C(=O)N2CCC2)cc1` [9-A14, 2-(azetidine-1-carbonyl)-3-[4-(dimethylamino)phenyl]prop-2-enenitrile], the “% of control remaining” value was 86.8914%.
